From PubChem BioAssay
CHX counter-1: counter-screen for Shiga toxin inhibitors: cycloheximide protein synthesis inhibition; max response, %; cell reporter, cycloheximide protein synthesis inhibition counterscreen; AID 2314; 300,000 compounds, 12% hits; in the data active = max response mostly above about 13%, no sharp cut-off; inactive = mostly below about 14%; note: read at 38.3 µM for the half of the compounds with a filed dose; 0% is about no effect
Shiga inhibitor: Shiga toxin inhibition | 290,000 compounds, 9.2% hits | Vero cells, Shiga toxin protein synthesis inhibition reporter | inhibition, % at 38.7 µM; in the data active = inhibition mostly above about 28%, no sharp cut-off; inactive = mostly below about 43%; note: 0% is about no effect
FBPA Giardia inh: blocks Giardia fructose-bisphosphate aldolase activity. AID 2451. purified Giardia FBPA. Potency, µM (series often up to 59.6 µM), for inactives: at the highest dose activity, negative = inhibition, hits mostly inhibitors. 290,000 compounds, 0.71% hits; active = well fitted curve in the direction sought with a large enough effect; inconclusive = small, poorly fitted or top-dose-only effect, or another doubt; inactive = no such curve, though single readings can be large; an effect the other way counts as inactive or inconclusive; note: potency is the fitted concentration of half-maximal effect; % is set by controls: 0 for no effect and ±100 for the full control effect; nearly all actives have a fitted effect of over 55% in size
Target sequence (A8B2U2 whole entry, looked up): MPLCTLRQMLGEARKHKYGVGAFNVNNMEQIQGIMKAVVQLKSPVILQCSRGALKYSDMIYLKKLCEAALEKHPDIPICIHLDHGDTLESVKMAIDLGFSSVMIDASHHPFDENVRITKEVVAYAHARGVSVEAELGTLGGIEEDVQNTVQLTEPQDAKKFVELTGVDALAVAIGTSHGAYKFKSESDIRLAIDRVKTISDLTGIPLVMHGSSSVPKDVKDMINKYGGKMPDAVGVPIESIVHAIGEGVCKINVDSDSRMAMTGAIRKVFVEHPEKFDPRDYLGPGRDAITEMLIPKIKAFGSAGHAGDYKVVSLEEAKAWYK
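Giardia FBPA (40 nM reagent) was preincubated 10 min at RT with compound (up to 57.5 uM final), then substrate plus GAPDH/TPI/NAD/arsenate coupling system with diaphorase/resazurin was added; resorufin fluorescence (525/598 nm) was read after 20 min.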
LmPK inh: blocks Leishmania mexicana pyruvate kinase activity | AID 1721 | Potency, µM (titrated, usually from 57.5 µM), inactives show at the highest dose activity change, negative = inhibition, actives largely listed as inhibitors | 290,000 compounds, 0.37% hits | purified LmPK, Kinase-Glo ATP luminescence, 1 h | Q27686; active = well fitted curve in the direction sought with a large enough effect; inconclusive = small, poorly fitted or top-dose-only effect, or another doubt; inactive = no such curve, though single readings can be large; an effect the other way counts as inactive or inconclusive; note: potency is the fitted concentration of half-maximal effect; % is set by controls: 0 for no effect and ±100 for the full control effect
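qHTS format; LmPK 0.1 nM; substrates PEP 0.5 mM and ADP 0.1 mM. One-hour room-temperature incubation, then coupled luciferase luminescence; 0.5 nM enzyme wells mark activation.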
NS1 function inh: inhibitors of influenza NS1 protein function | Potency, µM (highest dose often 46.1 µM), inactives show top-dose activity, positive = more growth | AID 2326 | 270,000 compounds, 0.4% hits; note: potency is the fitted concentration of half-maximal effect; actives are rising curves; nearly all actives have a fitted effect of over 50% in size
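A cell-based growth assay was used: compounds that relieve NS1-induced slow growth of budding yeast raise OD600. Assay medium was yeast nitrogen base with ammonium sulphate and -URA supplement, pH 6.0, with 2% galactose.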
CHX counter-2: protein synthesis counter-screen activity for Shiga toxin hits; shares compounds with Shiga inhibitor; Cycloheximide counterscreen, protein synthesis reporter, Shiga toxin assay; Potency, µM (titrated, usually from 38.3 µM), for inactives: at the highest dose activity (activation), actives largely listed as activators; 510 compounds, 3% hits; AID 2318; note: potency is the fitted concentration of half-maximal effect; 0% is about no effect
Active calls of the source: *; ? = inconclusive; . = no result shown; + = active, no number; [ ] = dose if it differs, or a comment. In the library only some 14% were active in any assay of this set; here they are far more common. Unless noted, calls come from the whole dose curve.

SMILES | CHX counter-1 | Shiga inhibitor | FBPA Giardia inh | LmPK inh | NS1 function inh | CHX counter-2
CN1CCN(C(=O)CN(C)S(=O)(=O)c2ccc(F)cc2)CC1 | -3 | 38* | -2% | -1% | 7% | -1%
CC[C@H](C)[C@H](NC(=O)[C@H](Cc1ccc(O)cc1)NC(=O)[C@H](Cc1cnc[nH]1)NC(=O)[C@H](CCCNC(=N)N)NC(=O)[C@H](CC(C)C)NC(=O)[C@H](C)NC(=O)[C@H](CO)NC(=O)[C@H](Cc1ccc(O)cc1)NC(=O)[C@H](Cc1ccc(O)cc1)NC(=O)[C@H](CCCNC(=N)N)NC(=O)[C@H](C)NC(=O)[C@H](CC(C)C)NC(=O)[C@H](CC(=O)O)NC(=O)[C@H](CCC(=O)O)NC(=O)[C@H](C)NC(=O)[C@@H]1CCCN1C(=O)[C@H](C)NC(=O)[C@H](CC(=O)O)NC(=O)[C@H](CCC(=O)O)NC(=O)CNC(=O)[C@@H]1CCCN1C(=O)[C@H](CC(N)=O)NC(=O)[C@H](CC(=O)O)NC(=O)[C@@H]1CCCN1C(=O)[C@H](CCCCN)NC(=O)[C@H](CO)NC(=O)[C@@H]1CCCN1C(=O)[C@@H](N)Cc1ccc(O)cc1)C(=O)N[C@@H](CC(N)=O)C(=O)N[C@@H](CC(C)C)C(=O)N[C@H](C(=O)N[C@H](C(=O)N[C@@H](CCCNC(=N)N)C(=O)N[C@@H](CCC(N)=O)C(=O)N[C@@H](CCCNC(=N)N)C(=O)N[C@@H](Cc1ccc(O)cc1)C(N)=O)[C@@H](C)O)[C@@H](C)CC | 1 | -10 | 4% | . | . | .
Cc1ccc(OCC(=O)Nc2nnn(C)n2)c(C)c1 | 5 | 83* | 4% | -10% | -5% | ?
CCOc1ccc(S(=O)(=O)Nc2ccc3c(c2)n(C)c(=O)n3C)cc1 | -3 | 92* | -14% | 11% | 4% | -1%
Cc1ccc(C2(O)CN(c3ccccc3C)C3=[N+]2CCS3)cc1 (centres undefined) | -3 | 48* | -5% | 1% | -5% | -1%
CC(=O)c1sc(-c2ccccn2)nc1C | 14 | 32* | 1% | -1% | . | 3%
COC(=O)c1ccc(-c2noc(CN(C)Cc3ccncc3C)n2)cc1 | 3 | 40* | 2% | 3% | -1% | 0%
COc1ccc(CC(=O)NC(C)c2nnc(SCC(=O)Nc3nc(C)cs3)n2C)cc1 (centres undefined) | 0 | 30* | 2% | 2% | -6% | -1%
Cn1c(=O)c2ncn(CC(=O)NCCOc3ccccc3)c2n(C)c1=O | 5 | 27* | -4% | -7% | 0% | 0%
COc1cc2c(c(OC)c1OC)-c1c(cc(OC)c(OC)c1OC)CC(C)C(C)C2 (centres undefined) | 8 | 32* | -2% | . | . | 2%
O=C(NCc1ccncc1)C(=O)NCC1OCCN1S(=O)(=O)c1ccc(F)cc1 (centres undefined) | -2 | 31* | . | -2% | 1% | -2%
Cn1c(NCc2ccccc2Cl)nc2ccccc21 | . | . | . | . | 1% | .
COCCn1c(=O)c(CCc2ccccc2)nc2cnc(Oc3ccc(OC)cc3)nc21 | . | . | -1% | . | . | .
CCOC(=O)c1[nH]c2ccc(OC)cc2c1NC(=O)C(C)N1CCC2(CC1)OCCO2 (centres undefined) | 5 | 49* | 2% | -3% | -6% | -1%
N#C/C=C1/NC(=O)c2ccccc2S1 | 1 | 71* | -8% | 5% | 4% | 1%
O=S(=O)(O)n1ccnc1 (tested in a mixture with another compound) | . | . | . | . | -1% | .
C=C1C(O)C2OC3(CCC(/C=C/C(C)C4CC(C)=CC5(OC(CC(C)(O)C(=O)O)CCC5O)O4)O3)CCC2OC1C(O)CC(C)C1OC2(CCCCO2)CCC1C (centres undefined) | -3 | + | 1%[2.35 µM] | . | . | 3%
COc1ccc(NC(=O)CSc2nccn2-c2cccc(OC)c2)cc1 | 0 | 40* | 10% | 0% | -75% | 2%
O=C(O)c1cccc(N2C(=O)c3cccc4cccc(c34)C2=O)c1 | 7 | 6 | 17% | -6% | 12% | .
COc1ccc(OC)c(S(=O)(=O)N/N=C(/C)c2ccc3c(c2)OCO3)c1 | 2 | -3 | 7% | 2% | -5% | .
CCSc1nnc(NC(=O)[C@@H](NC(=O)c2ccc(C(C)(C)C)cc2)C(C)C)s1 | 8 | 34* | 10% | 1% | 21% | 0%
O=C(O)c1ccccc1C(=O)Nc1ccc(-n2nccc2C(F)(F)F)cc1 | 9 | 31* | 5% | -6% | 4% | -4%
CC(=O)N1CCc2cc(Br)cc(S(=O)(=O)N3CCC(C(=O)O)CC3)c21 | -4 | -9 | -5% | 9% | -1% | .
C=CCC(=O)N1CCCC(CO)(Cc2ccc(F)cc2F)C1 (centres undefined) | -2 | . | 3% | -3% | 6% | .
CC(=O)Nc1cn(-c2ccccc2)nc1-c1ccccc1 | 2 | -11 | 3% | -4% | . | .
SMILES | CHX counter-1 | Shiga inhibitor | FBPA Giardia inh | LmPK inh | NS1 function inh | CHX counter-2
O=C(CCNS(=O)(=O)c1ccccc1)N1CCCC1 | 5 | 1 | . | 1% | 11% | .
Cc1cccc(NC(=O)CCN2C(=O)c3ccccc3S2(=O)=O)c1C | -1 | 17* | 0% | -5% | 5% | 3%
Cc1cc(N/C=C\c2nnnn2-c2ccccc2)no1 | 7 | 30* | 3% | 2% | -2% | ?
COc1ccc(-c2cnc[nH]2)cc1 | 13 | 78* | 0% | 5% | . | 1%
CC1(C)Cc2c(cnn2-c2ccccc2)C(NC(=O)CCN2CCCCO2)C1 (centres undefined) | 4 | 26* | . | -10% | 5% | 1%
O=C(/C=C/c1ccccc1)NCCc1ccc2c(c1)OCCO2 | 8 | 36* | 1% | 5% | -18% | -1%
O=C(NNC1=Nc2cccc3cccc1c23)c1ccccc1Br | 1 | -4 | 9% | 1% | 1% | .
CC1=C(C)C(OCCBr)N(c2cc(O)c(Cl)cc2F)C1=O (centres undefined) | 5 | 43* | 3% | 6% | 12% | -3%
CCCCC(CC)C(=O)Nc1ccc(Nc2ccccc2)cc1 (centres undefined) | 4 | -7 | 0% | -2% | 5% | .
Cc1ccc(NC(=O)c2c(C(F)(F)F)nn(C)c2Cl)cc1C | -2 | 29* | 4% | 3% | 1% | -2%
O=C(O)CCC(=O)OC[C@@H](NC(=O)C(Cl)Cl)C(O)c1ccc([N+](=O)[O-])cc1 (some centres undefined) | . | . | 3% | . | . | .
CCc1cc(=O)oc2c3c(cc(OCC(=O)NCCCn4ccnc4)c12)OC(C)(C)CC3 | -1 | -6 | -6% | -13% | 1% | .
O=c1c(-c2ccc(O)cc2)coc2cc(O[C@@H]3O[C@H](CO)[C@H](O)[C@H](O)[C@H]3O)ccc12 | 11 | 49* | 1% | . | . | 3%
COc1cccc(C(=O)NNC(=O)C2CC(C)=C(C)CC2C(=O)O)c1 (centres undefined) | 2 | 37* | 5% | -1% | 13% | -1%
COc1nc2ccccc2c(=O)n1-c1ccc(C)cc1 | -3 | 19* | -4% | 3% | -6% | -1%
O=C(/C=C/Nc1ccc(F)cc1F)c1ccco1 | 10 | 49* | -12% | 10µM* | -7% | 0.25µM*
COc1cc(C2C(S(=O)(=O)c3ccccc3)CON2C)ccc1OCc1ccc(F)cc1 (centres undefined) | 12 | 43* | 0% | 0% | -6% | 5%
CC(NC(=O)CCCc1nnc2n(C)c(=O)c3sccc3n12)c1ccccc1 (centres undefined) | 1 | -2 | 12% | 0% | 6% | .
Cc1cccc(CNC(=O)c2ccc3c(c2)N(C)CCS3)c1 | 1 | 11 | -9% | 0% | -3% | .
COCCNC(=O)CN(Cc1ccccc1)C(=O)CCC(=O)Nc1nccs1 | -7 | -3 | 2% | -4% | 3% | .
CCC(=O)NNc1ncnc2c1cnn2-c1ccccc1 | 12 | 21 | 1% | 0% | . | .
COc1ccc(S(=O)(=O)Nc2c(C(=O)O)[nH]c3ccccc23)cc1OC | 16 | 30* | 25% | 3% | 8% | 5%
CSc1cccc(NC(=O)c2c(Cl)cnn2C)c1 | 14 | 33* | -1% | 1% | -14% | ?
NC[C@H]1O[C@@H](n2cnc3c(=O)[nH]c(N)nc32)[C@@H](O)[C@@H]1O | . | . | . | . | -4% | .
COc1ccc(Nc2nc(N)c([N+](=O)[O-])c(NCCO)n2)cc1 | 11 | 35 | -3% | 5% | 5% | .
